This note sets out measurements from PubChem BioAssay.

Assay [1] can be described thus: reducers of endogenous Her2 protein level, primary screen, SKBR3 breast tumor cells, AlphaScreen, ATP viability (AID 461;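 active = Her2 level under about 52% in both replicate screens, with viability over 70% of control, limit read from the data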;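 as to Her2 level: lower value means less Her2 protein in the cells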;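 as to viability: percent of carrier control wells set as 100% viability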). Particulars: 18-24 h, measured here: SKBR3 viability, ATP luminescence, at 10 µM.
Assay [2] deals with Receptor tyrosine-protein kinase erbB-2 (Homo sapiens) (UniProt P04626). The assay is described as above. Particulars: 18-24 h, at 10 µM, stronger effect = lower value.
Chain of Receptor tyrosine-protein kinase erbB-2 (Homo sapiens) (P04626 whole entry, looked up): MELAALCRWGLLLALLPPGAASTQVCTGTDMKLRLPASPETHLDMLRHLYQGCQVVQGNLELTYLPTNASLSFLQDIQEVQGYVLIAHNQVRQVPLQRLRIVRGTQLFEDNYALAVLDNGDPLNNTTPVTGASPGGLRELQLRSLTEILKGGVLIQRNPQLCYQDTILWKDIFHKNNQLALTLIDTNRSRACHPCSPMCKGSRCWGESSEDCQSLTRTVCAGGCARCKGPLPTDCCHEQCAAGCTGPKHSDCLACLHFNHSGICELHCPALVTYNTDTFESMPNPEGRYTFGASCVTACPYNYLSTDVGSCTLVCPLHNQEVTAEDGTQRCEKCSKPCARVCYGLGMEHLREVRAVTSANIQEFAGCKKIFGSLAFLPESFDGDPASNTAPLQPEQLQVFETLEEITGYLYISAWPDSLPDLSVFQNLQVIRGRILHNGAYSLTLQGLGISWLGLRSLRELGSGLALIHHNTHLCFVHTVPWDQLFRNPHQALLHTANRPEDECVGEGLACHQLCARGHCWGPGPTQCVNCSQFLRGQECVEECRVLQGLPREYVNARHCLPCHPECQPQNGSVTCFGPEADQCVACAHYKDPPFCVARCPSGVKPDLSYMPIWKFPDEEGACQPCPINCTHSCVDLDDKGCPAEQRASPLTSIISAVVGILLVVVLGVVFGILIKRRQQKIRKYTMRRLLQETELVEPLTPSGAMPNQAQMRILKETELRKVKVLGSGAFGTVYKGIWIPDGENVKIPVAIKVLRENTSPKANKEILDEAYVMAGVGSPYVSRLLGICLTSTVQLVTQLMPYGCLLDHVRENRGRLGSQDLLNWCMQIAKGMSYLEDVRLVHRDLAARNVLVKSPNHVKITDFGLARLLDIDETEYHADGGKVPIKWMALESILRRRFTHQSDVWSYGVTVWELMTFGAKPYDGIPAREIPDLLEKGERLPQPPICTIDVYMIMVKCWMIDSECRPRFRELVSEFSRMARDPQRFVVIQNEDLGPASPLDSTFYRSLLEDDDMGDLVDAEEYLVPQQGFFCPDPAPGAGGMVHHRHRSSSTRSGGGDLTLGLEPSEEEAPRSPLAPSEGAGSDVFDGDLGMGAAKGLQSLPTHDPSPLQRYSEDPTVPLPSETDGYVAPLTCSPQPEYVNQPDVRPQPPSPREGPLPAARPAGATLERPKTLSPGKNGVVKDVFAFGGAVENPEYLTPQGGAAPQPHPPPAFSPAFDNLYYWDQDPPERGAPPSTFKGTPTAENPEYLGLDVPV
The nature of assay [3]: SK-BR-3 cell growth inhibitors, pilot screen, 24 h, human (AID 572;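 active = viability at or below 10% of carrier control in both of two separate runs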;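 also: compound exposure lasted between 18 and 24 h rather than exactly 24 h; 100% = carrier-treated control wells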). Particulars: SK-BR-3 viability, CellTiter-Glo luminescence, at 10 µM, stronger effect = lower value. (In general: Cellular ATP, detected with luciferase, serves as a proxy for viable cell number.)
A short description of assay [4]: HUVEC growth inhibition – cell-based, human, primary screen (AID 575;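 active = viability at or below 30% in both replicate assays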;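 also: 100% = median of untreated cell wells with 0.1% DMSO on each plate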). Particulars: HUVEC proliferation, CellTiter-Glo luminescence, 72 h; at 10 µM; stronger effect = lower value.
A short description of assay [5]: growth inhibitors of H69AR lung tumor, primary screen, human, duplicate replicates (AID 580;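 active = viability at or under a set limit in both replicates, limit being median viability minus 3 SD, cut at about 48% in these data, passing the limit was not always enough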;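 also: 100% = mean luminescence of untreated wells and 0% = no signal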). Particulars: H69AR lung tumor cells viability, ATP luminescence, 72 h; at 10 µM; stronger effect = lower value.
Assay [6] can be described thus: reversal of MRP1-mediated doxorubicin resistance, pilot screen, H69AR cells, doxorubicin co-treatment (AID 601;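 active = viability loss from added drug above about 55%, and viability with drug at most 40%, in both replicates, limit read from the data, passing the limit was not always enough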). Particulars: CellTiter-Glo, 72 h, at 10 µM; for differential viability (reversal): stronger effect = higher value.
Assay [7] in a line: 384-well plate pilot, post-Golgi transport modulator project, inhibition of yeast transport mutant growth (AID 636; in the data active = inhibition above about 31%). Particulars: absorbance 615 nm, about 18 h, stronger effect = higher value.
Assay [8] can be described thus: growth suppression of yeast trafficking mutant, preliminary HTS, modulators of trafficking downstream of Golgi apparatus project, 1536-format plate, OD 615 nm (AID 637; in the data active = inhibition above about 30%). Particulars: yeast transport mutant growth, absorbance 615 nm, 18 h; stronger effect = higher value.
Assay [9] in a line: OD615 S. cerevisiae growth inhibition, permissive medium, pilot counter-assay, permissive growth control for S. cerevisiae lifespan shortening project (AID 705;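 active = growth inhibition above 25% in both replicates, a cutoff set 3 SD above the mean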). Particulars: OD615, 24 h, at 10 µM, stronger effect = higher value.
A short description of assay [10]: Restrictive medium S. cerevisiae growth inhibition, OD615, pilot screen of yeast lifespan reduction project, restrictive growth control (AID 706;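 active = growth inhibition above a set limit, 3 SD over mean compound inhibition, in both replicates, cut at about 43% in these data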;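 also: modified DeaD lifespan yeast strain shifted to restrictive glucose medium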). Particulars: OD615, 48 h, at 10 µM, stronger effect = higher value.
Assay [11] can be described thus: viability gain of MRP-1-high H69AR cells under doxorubicin, pilot screen, MRP-1 activator project, CellTiter-Glo, duplicate (AID 807;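 active = viability increase at or above a cutoff of the median across tested compounds plus 3 SD, cut at about 8.5% in these data, passing the limit was not always enough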;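 also: compound pretreatment 18-22 h then 72 h combined with doxorubicin; 0% = doxorubicin alone and 100% = vehicle without doxorubicin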). Particulars: H69AR viability with doxorubicin, CellTiter-Glo luminescence; at 10 µM; stronger effect = higher value.
Assay [12] in a line: growth suppression of beta-catenin knockout HCT116, pilot screen, human colon tumor cells (AID 823).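 Also: 0% = wells killed by 20 µM Hyamine and 100% = untreated DMSO cell wells.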 Particulars: CellTiter-Glo, 60 h, at 10 µM, stronger effect = lower value.
Assay [13] can be described thus: growth suppression of PTEN-deleted HCT116, pilot screen, cell-based, HCT116 clonal line, CellTiter-Glo (AID 824;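 active = viability at or below 27.92% in each of two runs, the all-compound median minus 4 SD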;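 also: 0% = 20 µM Hyamine control and 100% = vehicle cell control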). Particulars: 60 h, at 10 µM, stronger effect = lower value.
Assay [14] in a line: inhibitors of the yeast RAM network, pilot screen, dse1pr::URA3 reporter, 5-FOA selection (AID 869;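 active = inhibition over a set limit, the all-compound mean plus 3 SD, in both replicate runs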;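 also: 0% = DMSO wells with no growth and 100% = 10 µM 1-NA-PP1 with full growth; RAM network block rescues cells from 5-FOA so hits raise OD615 growth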). Particulars: S. cerevisiae dse1pr::URA3 5-FOA growth, OD615, 2 d; at 10 µM; stronger effect = higher value; strain carries analog-sensitive mutant Cbk1 kinase.
Assay [15] can be described thus: RAM signaling pathway blockade in yeast – S. cerevisiae, Pdr1DBD-CYC8 efflux-inhibited sensitized strain, primary screen (AID 1298;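 active = RAM network inhibition above 8.4% in each of two replicates, 3 SD over the compound average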;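 also: 0% = DMSO untreated cells without growth and 100% = 10 µM 1-NA-PP1 full growth; higher means more yeast growth rescued from 5-FOA killing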). Particulars: S. cerevisiae cbk1-as DSE1-URA3 strain, 5-FOA growth OD615, 2 d; at 50 µM; stronger effect = higher value.
[16] abbreviates: H69AR cells + 2 uM doxorubicin, measured here: viability with 2 uM doxorubicin, stronger effect = lower value.
Setting [17] is: H69AR cells, compound alone cytotoxicity.

Records with an inconclusive call do not appear. Calls of active or inactive are those of the source.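 The calls were made as follows, unless noted: active = cell viability at or below a set limit in both duplicate runs, the limit being the all-compound median minus 4 SD (cut at about 23% in these data, passing the limit was not always enough); inconclusive = no clear call, values can overlap the other calls; inactive = the rest.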

In the case of `c1ccc(CN2CCN(CCCNc3ccc4nnc(-c5ccccc5)n4n3)CC2)cc1`, the viability – broadly, a read-out of living cells in per cent, often relative to untreated cells – in [1] is 83%; in assay [3], 83% (inactive); in assay [4] it was 50.2% (inactive); in [5], 86.3% (inactive); in assay [6] (setting [16]), 30.8%; in assay [6] (setting [17]), 86.3%. For the same compound, the viability in [12] was 50% (inactive); in [13] it was 55.5% (inactive). In assay [2], the Her2 level was 78.5% (inactive). Moreover, the differential viability (reversal) in assay [6] (H69AR cells + 2 uM doxorubicin) was 55.5% (active). Further, the results for the inhibition in assay [7], in assay [8] and in assay [14] were 0.13% (inactive), -2.17% (inactive) and 2.78% (inactive), respectively. In addition, the results for the growth inhibition in [9] and in assay [10] were -8.05% (inactive) and 5.01% (inactive), respectively. Besides, the viability increase in [11] was -7.78% (inactive). Also, the RAM network inhibition in [15] was 3.65% (inactive).
In the case of `Cn1cc(C2NC(=O)c3c(sc4c3CCCC4)N2)c2ccccc21` (stereo not given), the viability in assay [1] is 99%; in [3], 99% (inactive); in [4], 61.9% (inactive); in assay [5], 64.9% (inactive); in [6] (setting [16]), 60.4%; in assay [6] (setting [17]), 64.9%. Also, the figures for the viability in [12] and in assay [13] were 101% (inactive) and 90.8% (inactive), respectively. Further, in assay [2], the Her2 level was 78.5% (inactive). In assay [6] (H69AR cells + 2 uM doxorubicin), the differential viability (reversal) was 4.49% (inactive). The inhibition – broadly, the drop in the measured response relative to a control, in per cent – was 1.6% (inactive) in assay [7], 5.17% (inactive) in [8] and 0.64% (inactive) in assay [14]. Further, the values for the growth inhibition in assay [9] and in assay [10] were -6.96% (inactive) and 2.46% (inactive), respectively. Besides, the viability increase in [11] was -2.92% (inactive). For the same compound, in assay [15], the RAM network inhibition is 2.82% (inactive).
Turning to `COc1cccc(C2CC(c3ccc(C)cc3)n3nc(N)nc3N2)c1` (stereo not given), the viability in assay [1] was 104%; in [3], 104% (inactive); in assay [4], 95.3% (inactive); in assay [5] it was 98.2% (inactive); in [6] (setting [16]), 105%; in [6] (setting [17]) it was 98.2%. Further, the viability in [12] was 103% (inactive); in [13], 98.6% (inactive). Moreover, in [2], the Her2 level was 112% (inactive). The differential viability (reversal) in [6] (H69AR cells + 2 uM doxorubicin) was -7.23% (inactive). In addition, the inhibition is -4.1% (inactive) in assay [7], 3.5% (inactive) in [8] and -0.18% (inactive) in assay [14]. Further, the growth inhibition in [9] is 0.34% (inactive); in assay [10], 9.55% (inactive). In addition, the viability increase in [11] was -1.45% (inactive). In [15], the RAM network inhibition was 7.85% (inactive).
As for `CC(C)CCN(C)C1CCN(S(=O)(=O)c2ccc(F)cc2)CC1`, the viability is 87% in assay [1]; 87% (inactive) in assay [3]; 107% (inactive) in [4]; 81% (inactive) in [5]; 91.6% in assay [6] (setting [16]); 81% in [6] (setting [17]). The viability in [12] is 97.6% (inactive); in assay [13] it was 98.5% (inactive). For the same compound, in assay [2], the Her2 level is 104% (inactive). In addition, the differential viability (reversal) in assay [6] (H69AR cells + 2 uM doxorubicin) was -10.5% (inactive). Besides, the figures for the inhibition in [7], in assay [8] and in assay [14] were -1.87% (inactive), -4.33% (inactive) and 0.875% (inactive), respectively. Further, the figures for the growth inhibition in assay [9] and in assay [10] were -7.46% (inactive) and 10.4% (inactive), respectively. Moreover, the viability increase in [11] was -2.68% (inactive). The RAM network inhibition in [15] was 4.65% (inactive).
Turning to `Cn1c(=O)c2c(nc(CN3CCN(Cc4ccccc4)CC3)n2Cc2cccc(Cl)c2)n(C)c1=O`, the viability in [1] was 93.5%; in assay [3], 93.5% (inactive); in assay [4], 69.9% (inactive); in assay [5], 57.7% (inactive); in assay [6] (setting [16]) it was 20.9%; in assay [6] (setting [17]) it was 57.7%. Further, the viability was 60.8% (inactive) in [12] and 58.7% (inactive) in [13]. Further, in assay [2], the Her2 level was 81.5% (inactive). For the same compound, in assay [6] (H69AR cells + 2 uM doxorubicin), the differential viability (reversal) was 36.9% (inactive). Also, the inhibition in assay [7] is -6.67% (inactive); in assay [8], 5.5% (inactive); in assay [14], 1% (inactive). For the same compound, the values for the growth inhibition in assay [9] and in assay [10] were 3.47% (inactive) and -0.975% (inactive), respectively. For the same compound, in assay [11], the viability increase is -2.86% (inactive). Besides, in [15], the RAM network inhibition is 4.53% (inactive).
